Where “and” joins values, the source holds several entries; their conditions need not be identical. Equal values may be shown once. Results filed as inconclusive are left out. Calls of active or inactive are those of the source.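 Rule for the calls, unless noted: active = normalized viability below 100% at a tested concentration; inactive = the rest.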
Columns and labels:
[1] = P. berghei load reduction in hepatocytes – cell-based, HepG2, luciferase luminescence, HepG2 viability, primary screen (AID 624349; in the data active = parasite load remaining mostly below about 12%, no sharp cut-off; inactive = mostly above about 10%;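 note: 100% = mean of DMSO negative control wells on the same plate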); settings: P. berghei liver stage in HepG2, luciferase luminescence, concentration not given here; parasite load remaining: stronger effect = lower value; viability: measured here: HepG2 viability without parasites
[2] = Wnt pathway potentiators raising nuclear beta-catenin – imaging, WNT3A-conditioned medium, mouse C2C12, NPC library, primary screen (AID 1117326; in the data active = nuclear beta-catenin stimulation mostly above about 4.2%, no sharp cut-off; inactive = mostly below about 10%); settings: stronger effect = higher value
[3] = stimulators of insulin release from INS-1E, primary screen, cell-based, 5 mM glucose, NPC library (AID 1117329;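 active = compound raises insulin release from rat beta cells at 5 mM glucose, no numeric limit stated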); settings: rat INS-1E insulin secretion, at 10 µM, stronger effect = higher value
[4] = growth inhibition of GSK3B-pretreated HCT116 cells – cell-based, CellTiter-Glo, 0.2 to 20 µM (AID 1117336;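 active = compounds lowering colon cancer cell viability after pretreatment blocking the GSK3B kinase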); settings: HCT116 viability after GSK3B inhibitor, at 20 µM, stronger effect = higher value
[5] = inhibition of endothelial tube formation, primary screen, imaging, VEGF stimulated, CD31 staining, tube area, NPC library (AID 1117340;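 active = compound that reduces growth-factor-driven endothelial tube area in a mixed cell culture, no cutoff stated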); settings: VEGF-stimulated ADSC/ECFC co-culture, at 10 µM, stronger effect = higher value
[6] = GLP1 release stimulators, primary, NCI-H716, NPC library (AID 1117341;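 active = compound raises GLP1 secretion from the human gut endocrine cells, with no numeric limit stated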); settings: NCI-H716 cells, at 10 µM, stronger effect = higher value
[7] = HCT116 colon cancer cell growth inhibition, primary screen, CellTiter-Glo luminescence, NPC library (AID 1117342;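 active = compounds that lower survival of HCT116 colon cancer cells in the luminescence readout, no numeric limit stated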); settings: at 20 µM (top of the series)
[8] = reduced SW480 viability measured with CellTiter-Glo, NPC library, primary (AID 1117343;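 active = compounds that lower viability of the colon cancer cells in the luminescence readout, with no numeric limit stated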); settings: CellTiter-Glo luminescence; at 20 µM (top of the series) unless noted
[9] = NPC library primary testing for decreased DLD-1 cell viability via CellTiter-Glo (AID 1117346;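 active = compounds that lower survival of DLD-1 colon cancer cells in the luminescence readout, no cutoff given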); settings: DLD-1 viability, CellTiter-Glo luminescence; at 20 µM (top of the series)
[10] = EMT-state selective cytotoxicity in co-culture – imaging, PC-3E GFP, TEM4-18 mCherry, primary screen (AID 1345086;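 active = compounds killing one labelled cell type while sparing the other, by normalised counts and ratio limits, not self-fluorescent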;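 for all read-outs here: cells exposed to compound for 72 h before imaging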;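 for red/green cell ratio (normalised): normalised mesenchymal count divided by normalised epithelial count so high means epithelial killing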); settings: PC-3E GFP / TEM4-18 mCherry co-culture, imaging cell counts, at 1 µM; for red/green cell ratio (normalised): actives lie on both sides, counts scaled to control wells, 1 = unselective
[11] = viability loss with induced miR-34 in A549 – imaging, A549 dox-inducible miR-34, nuclei and caspase counts, primary screen (AID 1347080;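 active = compounds whose cell count with miR-34 switched on is under 0.7 times the count with it off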); settings: A549 miR-34 inducible, Hoechst nuclei count, 48 h
[12] = biological target: NAD(+) hydrolase SARM1 (Homo sapiens) (UniProt Q6SZW1); assay: blocking NAD cleavage by SARM1 SAM-TIR – cell lysate, NAD-Glo luminescence (AID 1508614;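 active = compound whose remaining NAD level is above about 45 nM, limit read from the data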;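 note: higher remaining NAD means stronger inhibition of SARM1 NADase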); settings: SAM-TIR HEK293T lysate NADase, at 1 µM, stronger effect = higher value
NAD(+) hydrolase SARM1 (Homo sapiens), sequence (Q6SZW1 whole entry, looked up): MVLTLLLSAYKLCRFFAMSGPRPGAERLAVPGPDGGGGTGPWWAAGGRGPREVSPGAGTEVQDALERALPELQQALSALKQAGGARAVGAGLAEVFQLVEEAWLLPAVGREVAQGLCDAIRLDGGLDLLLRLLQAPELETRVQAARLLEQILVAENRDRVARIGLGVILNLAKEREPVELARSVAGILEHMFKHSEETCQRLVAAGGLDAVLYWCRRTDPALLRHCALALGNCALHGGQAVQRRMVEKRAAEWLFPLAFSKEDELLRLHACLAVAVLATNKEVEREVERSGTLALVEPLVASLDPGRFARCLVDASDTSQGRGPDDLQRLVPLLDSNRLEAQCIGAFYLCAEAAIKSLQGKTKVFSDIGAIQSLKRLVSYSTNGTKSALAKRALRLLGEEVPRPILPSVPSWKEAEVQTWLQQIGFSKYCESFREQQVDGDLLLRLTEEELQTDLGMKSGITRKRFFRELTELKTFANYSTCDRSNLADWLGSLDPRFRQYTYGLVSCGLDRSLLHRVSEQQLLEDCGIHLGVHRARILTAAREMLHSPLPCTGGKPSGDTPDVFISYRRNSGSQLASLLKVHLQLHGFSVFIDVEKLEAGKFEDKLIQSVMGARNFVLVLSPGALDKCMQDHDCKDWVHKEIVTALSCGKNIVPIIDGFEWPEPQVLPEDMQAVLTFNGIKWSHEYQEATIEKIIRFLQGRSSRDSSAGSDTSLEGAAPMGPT

[13] = system: Aerobactin synthetase IucA (Klebsiella pneumoniae); assay: inhibition of K. pneumoniae IucA enzyme – biochemical, Tocris library, absorbance (AID 1345561; call rule not given here;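 note: 100% = enzyme without compound and 0% = no enzyme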); settings: purified IucA enzyme assay, absorbance (OD) read-out; stronger effect = lower value;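 tested at 8 µM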
[14] = viability loss in pontine glioma line – cell-based, SU-DIPG-XVII, MIPE5.0, CellTiter-Glo, qHTS, dose response (AID 1347060; cut-off not given, nearly all actives have AC50 up to about 26 µM;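 note: cells exposed to compound for 48 hours before viability readout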); settings: CellTiter-Glo ATP luminescence
[15] = viability loss in pontine glioma line – cell-based, SU-DIPG-XIII, MIPE4.0, CellTiter-Glo, qHTS, dose response (AID 1347061; cut-off not given, nearly all actives have AC50 up to about 37 µM;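 note: cells exposed to compound for 48 hours before readout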); settings: CellTiter-Glo ATP luminescence
[16] = viability loss in pontine glioma line – cell-based, JHH-DIPG-1, MIPE4.0, CellTiter-Glo, qHTS, dose response (AID 1347062; cut-off not given, nearly all actives have AC50 up to about 27 µM); settings: JHH-DIPG-1 viability, CellTiter-Glo ATP luminescence
[17] = growth inhibition of DIPG cells – cell-based, MIPE5.0 library, qHTS (AID 1347068; cut-off not given, nearly all actives have IC50 up to about 30 µM); settings: SU-DIPG-XXV viability
[18] = MELAS cybrid and Rieske KO viability enhancers – cell-based, MELAS cybrids, Rieske KO mouse fibroblasts, CellTiter-Glo, primary screen (AID 1508586); settings: low glucose;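 note: z relative to plate mean and SD of compound and empty wells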
[19] = drug combination growth inhibition, ovarian cancer – cell-based, oncology-focused library, rucaparib conditional, profiling panel (AID 1508598); settings: patient-derived ovarian cancer cells, CellTiter-Glo viability, 144 h, stronger effect = lower value
[20] = galactose survival enhancers in mitochondrial complex I cybrids – cell-based, galactose medium, ATP luminescence, primary screen (AID 1645843;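 active = z-score of at least 1.8 in each of two replicates, scored against plate mean and spread of sample wells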;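 note: positive z means more ATP and so rescue of galactose-driven cybrid death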); settings: complex I mutant cybrid cells, 72 h, stronger effect = higher value
[21] = measured here: epithelial PC-3E GFP cell survival
[22] = measured here: mesenchymal TEM4-18 mCherry cell survival
[23] = stronger effect = lower value, cell number ratio, induced over uninduced
[24] = measured here: relative caspase fold change +Dox/-Dox
[25] = measured here: total cells with miR-34 induction, stronger effect = lower value
[26] = measured here: total cells without miR-34 induction

O=C1OC2(c3ccc(O)cc3Oc3cc(O)ccc32)c2ccccc21
11200: cell count [11, 25]
inactive: parasite load remaining [1] 58.1% | nuclear beta-catenin stimulation ([2]; at 10 µM) -0.4% | insulin secretion stimulation [3] 3.7% | viability decrease [4] 6.1% | tube area decrease [5] 15.8% | GLP1 secretion stimulation [6] -2.3% | inhibition of viability [7] 9.8% | viability decrease (inhibition) [8] 16% | viability decrease (inhibition) [9] -11.6% | red/green cell ratio (normalised) [10] 1.43 | fold change [11, 23] 0.894 | remaining NAD [12] 10 nM
12500: cell count [11, 26]
5.09: fold change [11, 24]
1.6: normalised cell number [10, 22]
3.4%: nuclear beta-catenin stimulation ([2]; stimulation, at 2 µM)
1.11: normalised cell number [10, 21]
92.3%: viability [1]

Nc1nc(Cl)nc2c1ncn2[C@@H]1O[C@H](CO)[C@@H](O)[C@@H]1F
84%: viability [1]
1.45 and 0.847: fold change [11, 24]
inactive: parasite load remaining [1] 11.2% | nuclear beta-catenin stimulation ([2]; at 10 µM) 30.8% | insulin secretion stimulation [3] 0.1% | GLP1 secretion stimulation [6] 0.3% | viability decrease (inhibition) [9] 43.5% | remaining activity [13] 104% | outcome [15] | outcome [16] | outcome [17] | fold change [11, 23] 1.02 and 0.96 | viability ([19]; at 0.000305 µM, OCI-C5x cells, with rucaparib 10 µM, 100% = cells with rucaparib alone) 115% | viability ([19]; at 0.000305 µM, OCI-C5x cells, without rucaparib) 107% | viability ([19]; at 0.000305 µM, OCI-P5x cells, with rucaparib 20 µM, 100% = cells with rucaparib alone) 116% | viability ([19]; at 0.000305 µM, OCI-P5x cells, without rucaparib) 113% | viability ([19]; at 0.00122 µM, OCI-C5x cells, with rucaparib 10 µM, 100% = cells with rucaparib alone) 118% | viability ([19]; at 0.00122 µM, OCI-C5x cells, without rucaparib) 113% | viability ([19]; at 0.00122 µM, OCI-P5x cells, with rucaparib 20 µM, 100% = cells with rucaparib alone) 112% | viability ([19]; at 0.00122 µM, OCI-P5x cells, without rucaparib) 109% | viability ([19]; at 0.00488 µM, OCI-C5x cells, with rucaparib 10 µM, 100% = cells with rucaparib alone) 116% | viability ([19]; at 0.00488 µM, OCI-C5x cells, without rucaparib) 110% | viability ([19]; at 0.00488 µM, OCI-P5x cells, with rucaparib 20 µM, 100% = cells with rucaparib alone) 115% | viability ([19]; at 0.00488 µM, OCI-P5x cells, without rucaparib) 118% | viability ([19]; at 0.0195 µM, OCI-C5x cells, with rucaparib 10 µM, 100% = cells with rucaparib alone) 113% | viability ([19]; at 0.0195 µM, OCI-C5x cells, without rucaparib) 112% | viability ([19]; at 0.0195 µM, OCI-P5x cells, with rucaparib 20 µM, 100% = cells with rucaparib alone) 111% | viability ([19]; at 0.0781 µM, OCI-P5x cells, with rucaparib 20 µM, 100% = cells with rucaparib alone) 111% | remaining NAD [12] 10 nM | z-score [20] -0.56 and -2.21
3880 and 3040: cell count [11, 25]
-2.1: z-score ([18]; MELAS cybrid survival, CellTiter-Glo 48 h, stronger effect = higher value)
2.02: z-score ([18]; Rieske KO mouse fibroblast survival, CellTiter-Glo 72 h)
17.4%: nuclear beta-catenin stimulation ([2]; stimulation, at 2 µM)
active: viability decrease [4] 44.1% | tube area decrease [5] 104% | inhibition of viability [7] 80.9% | viability decrease (inhibition) [8] 59.6% | AC50 [14] 0.332 µM | viability ([19]; at 0.0195 µM, OCI-P5x cells, without rucaparib) 95% | viability ([19]; at 0.0781 µM, OCI-C5x cells, with rucaparib 10 µM, 100% = cells with rucaparib alone) 98% | viability ([19]; at 0.0781 µM, OCI-C5x cells, without rucaparib) 78.6% | viability ([19]; at 0.0781 µM, OCI-P5x cells, without rucaparib) 84.8% | viability ([19]; at 0.313 µM, OCI-C5x cells, with rucaparib 10 µM, 100% = cells with rucaparib alone) 24% | viability ([19]; at 0.313 µM, OCI-C5x cells, without rucaparib) 24.6% | viability ([19]; at 0.313 µM, OCI-P5x cells, with rucaparib 20 µM, 100% = cells with rucaparib alone) 57.8% | viability ([19]; at 0.313 µM, OCI-P5x cells, without rucaparib) 29.3% | viability ([19]; at 1.25 µM, OCI-C5x cells, with rucaparib 10 µM, 100% = cells with rucaparib alone) 22.5% | viability ([19]; at 1.25 µM, OCI-C5x cells, without rucaparib) 23.9% | viability ([19]; at 1.25 µM, OCI-P5x cells, with rucaparib 20 µM, 100% = cells with rucaparib alone) 42.3% | viability ([19]; at 1.25 µM, OCI-P5x cells, without rucaparib) 20.5% | viability ([19]; at 5 µM, OCI-C5x cells, with rucaparib 10 µM, 100% = cells with rucaparib alone) 19.1% | viability ([19]; at 5 µM, OCI-C5x cells, without rucaparib) 19.7% | viability ([19]; at 5 µM, OCI-P5x cells, with rucaparib 20 µM, 100% = cells with rucaparib alone) 36.1% | viability ([19]; at 5 µM, OCI-P5x cells, without rucaparib) 18.2%
3820 and 3160: cell count [11, 26]

CC(C)=CCC/C(C)=C/CO
71.1%: viability [1]
1.13: normalised cell number [10, 21]
1.03: normalised cell number [10, 22]
inactive: parasite load remaining [1] 123% | nuclear beta-catenin stimulation ([2]; at 10 µM) -0.1% | insulin secretion stimulation [3] 0.7% | viability decrease [4] -10.3% | tube area decrease [5] 12.4% | GLP1 secretion stimulation [6] -1.8% | inhibition of viability [7] 1.77% | viability decrease (inhibition) [8] -1.7% | viability decrease (inhibition) [9] -8.2% | red/green cell ratio (normalised) [10] 0.92
3%: nuclear beta-catenin stimulation ([2]; stimulation, at 2 µM)

— PubChem BioAssay
